Mtb hypoxia inh = Mtb hypoxia fluorescent reporter inhibition; fluorescence inhibition, % (test concentration not listed); actives 0.1% (n = 300,000); AID 1159583; M. tuberculosis hypoxia-regulated fluorescent reporter, fluorescence; in the data active = fluorescence inhibition mostly above about 23%, no sharp cut-off; inactive = mostly below about 17%
CCHF vOTU inh-1 = CCHFV vOTU protease inhibition | inhibition, % at 11.5 µM | actives 0.55% (n = 370,000) | Pep-AMC fluorescence; also: 0% = vehicle wells with enzyme and 100% = no enzyme wells
PriA SSB inh = K. pneumoniae PriA-SSBct interaction inhibition; AlphaScreen SSBct-PriA binding, biotinylated peptide; inhibition, % at 33 µM; actives 0.6% (n = 430,000); in the data active = inhibition mostly above about 37%, no sharp cut-off; inactive = mostly below about 20%;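 also: plate controls were negative control peptide for no effect and reference peptide for full effect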
SARS 3CLpro inh = SARS-CoV 3CLpro protease inhibition; P0C6X7; recombinant SARS-CoV 3CLpro, quenched FRET peptide cleavage; inhibition, % at 6 µM; actives 0.14% (n = 290,000); in the data active = inhibition above about 12%
DUSP3 inh = blocks human VHR1 dual specificity phosphatase; recombinant VHR phosphatase, pNPP absorbance; AID 1654; actives 0.52% (n = 290,000); inhibition, % at 13.3 µM; P51452; in the data active = inhibition above about 50%
Target sequence (P51452 whole entry, looked up): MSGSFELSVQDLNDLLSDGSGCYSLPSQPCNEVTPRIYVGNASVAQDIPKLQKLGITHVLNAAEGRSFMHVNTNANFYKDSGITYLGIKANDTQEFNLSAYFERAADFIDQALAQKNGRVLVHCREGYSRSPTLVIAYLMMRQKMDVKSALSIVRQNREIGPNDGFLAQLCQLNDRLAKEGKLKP
CCHF vOTU inh-2 = CCHFV vOTU protease inhibition, confirmation. actives 17% (n = 1,900). shares compounds with CCHF vOTU inh-1. Recombinant CCHFV vOTU, Pep-AMC fluorescence. inhibition, % at 11.5 µM
* marks the source's active call; other numbers are inactive results; i = inactive; . = no result shown. Compounds with a hit are over-represented: about 1.3% of the library has one in this group of screens. Rule as the data show it, unless noted: active = inhibition above about 30%; inactive = the rest.

SMILES | Mtb hypoxia inh | CCHF vOTU inh-1 | PriA SSB inh | SARS 3CLpro inh | DUSP3 inh | CCHF vOTU inh-2
CCOc1ncccc1C(=O)Nc1cc(S(=O)(=O)N2CCOCC2)ccc1OCC(F)(F)F | -5.5 | 55.2* | 9.4 | . | . | 1.5
CC(C)(C)n1ncc2c(=O)n(CCC(=O)Nc3ccc4c(c3)OCO4)cnc21 | . | . | 4.0 | . | . | .
CC(=O)N1CCN(c2ccc(N)cc2)CC1 | 2.0 | 38.2* | 2.6 | . | . | -15.3
S=C(Nc1ccc2nsnc2c1)N1CCCCCC1 | -0.6 | 36.0* | -14.9 | -0.8 | 12.9 | 96.8*
COc1cccc(CN2CC(C(=O)N3CCCCCCC3)CCC2=O)c1 (stereo not given) | 6.7 | -10.3 | -1.9 | -0.7 | -31.1 | .
O=C1c2ccccc2C(=O)c2c1cccc2N1CCCC1 | 6.9 | 74.9* | 100.2 | -1.1 | 0.1 | -5.3
CCCCCn1c(N)c(C(=O)NCc2cccs2)c2nc3ccccc3nc21 | -1.6 | 0.1 | -6.5 | -0.3 | 17.4 | .
Cc1cccc(C)c1NC(=O)C(=O)NC1CCCC1 | . | . | 5.0 | . | . | .
Cc1[nH]n(-c2ccccc2)c(=O)c1C(c1cccc([N+](=O)[O-])c1)c1c(C)[nH]n(-c2ccccc2)c1=O | 10.7 | 40.6* | 21.7 | -0.9 | 4.5 | -13.0
O=S(=O)(c1ccccc1)N(CC(F)(F)F)c1ccc(C(O)(C(F)(F)F)C(F)(F)F)cc1 | . | 34.0* | . | . | . | -0.2
CN(C)c1ccc(/C=C/c2cc[n+](C)c3ccccc23)cc1 | . | 10.5 | 19.0 | -4.2 | 16.6 | .
CCCCCCCCCCCCSCc1ccc(O)c2ncccc12 | . | . | 53.4 | . | . | .
Cc1nnc(N/N=C/c2cccc(C(F)(F)F)c2)n1N | . | 104.9* | . | -6.2 | 19.7 | -15.5
COc1ccc(-c2nc3ccccc3n2CCOc2ccccc2)cc1OC | . | . | 1.0 | . | . | .
CCN(CC)CC(=O)NC1CCCc2c1cnn2-c1cc(F)cc(F)c1 (stereo not given) | . | 2.6 | 1.2 | 0.9 | . | .
CC(C)N(C(=O)Nc1ccc2nsnc2c1)C(C)C | -2.0 | 98.0* | 15.4 | 3.5 | 35.6 | 66.6*
O=C(COC(=O)Cc1ccc(Cl)cc1Cl)NC1CC1 | 7.1 | 31.9* | 0.4 | . | . | -10.9
O=C1NC(=S)S/C1=C\c1cc(Cl)cc(Cl)c1O | 23.9 | 30.5* | -1.5 | . | . | 23.4
O=C(/C=C/c1cccs1)N1CCN(CCN2C(=O)c3cccc4cccc(c34)C2=O)CC1 | . | . | 3.0 | . | . | .
Cc1ccc(C(=O)Nc2nnc(-c3ccco3)o2)cc1 | -5.8 | -12.6 | 1.0 | 2.1 | -1.0 | .
O=[N+]([O-])c1ccc(NN=Cc2cccc(O)c2)nc1 | 16.5 | 15.0 | -22.5 | . | . | .
COc1cccc(NC(=O)N2CCC(NC(=O)c3ccco3)CC2)c1 | 3.3 | 7.6 | -3.0 | -3.8 | 15.3 | .
O=C(N/N=C/c1ccc([N+](=O)[O-])o1)c1cncc(Br)c1 | . | . | i | . | . | .
CN1C(=O)C(=Cc2ccc(N3CCCCC3)o2)C(=O)N(C)C1=S | . | -1.2 | -7.0 | -1.0 | 17.8 | .
COC(=O)[C@]12C[C@H](CC(=O)NCCCCc3ccccc3)C(=O)N(CCC3=CCCCC3)C1=C[C@H](C(C)C)O[C@@H]2C1CC1 | . | 36.8* | . | . | . | 1.8
SMILES | Mtb hypoxia inh | CCHF vOTU inh-1 | PriA SSB inh | SARS 3CLpro inh | DUSP3 inh | CCHF vOTU inh-2
COc1cccc(Nc2nc(C(N)C(C)C)cs2)n1 (stereo not given) | . | 34.4* | . | . | . | -6.0
C=CCn1c(SCC(=O)c2ccc(Cl)c(Cl)c2)nc2scc(-c3ccco3)c2c1=O | . | . | -17.0 | . | . | .
O=C(CSc1nnc(NC(=O)Nc2ccc(F)cc2)s1)Nc1ccc(F)cc1F | . | . | -31.0 | . | . | .
COC(=O)CCCC1=CC2=C(c3ccccc3)C(=O)C(C)(OC(=O)C3CCCC3)C(=O)C2=CN1C1CCCCC1 (stereo not given) | 18.4 | 33.0* | 6.1 | . | 14.9 | 22.4
O=C(NC1CCCCC1)C(c1ccnc2ccccc12)n1c(=O)c(-c2ccco2)nc2ccccc21 (stereo not given) | . | 32.9* | . | . | . | -33.0
CCCN(CC(=O)Nc1ccccc1OC)C(=O)c1ccc2[nH]c3c(c2c1)CC(C)CC3 (stereo not given) | 0.4 | 38.3* | -8.9 | . | . | 10.0
CCOC(=O)C1=C(CNC(C)(C)CC(C)(C)C)NC(=O)NC1c1cccc([N+](=O)[O-])c1 (stereo not given) | 7.0 | 31.5* | 1.8 | 1.9 | 15.1 | 13.3
CNC(=O)COc1coc(CN2CCN(Cc3ccccc3)CC2)cc1=O | 9.1 | 3.1 | -4.0 | -1.5 | 5.5 | .
Cc1ccc(/C=C/S(=O)(=O)Nc2ccc3c(c2)CN(S(=O)(=O)c2ccccc2)CC3)cc1 | . | . | -13.0 | . | . | .
COC(=O)[C@]12C[C@H](CC(=O)NCCC(C)C)C(=O)N(Cc3ccc(Cl)cc3Cl)C1=C[C@H](C(C)(C)C)O[C@@H]2C | . | 31.3* | . | . | . | 6.3
COCCn1c(SCC(=O)Nc2ccccc2C(F)(F)F)nc2ccccc2c1=O | 8.4 | -0.3 | 1.2 | 5.5 | 11.4 | .
COc1ccc(-c2cnc(SCC(N)=O)n2-c2cccc(C(F)(F)F)c2)cc1 | . | . | 18.0 | . | . | .
NC(Cc1ccc(Cl)c(Cl)c1)=NOC(=O)c1ccc(Br)o1 | . | . | -0.4 | . | . | .
Cc1ccccc1-c1cc2c(nn1)-c1ccccc1C2=O | -0.4 | 96.5* | 11.9 | 5.2 | 17.1 | 93.7*
COC(=O)[C@]12C[C@H](CC(=O)NCCc3ccccc3OC)C(=O)N(Cc3ccc(Cl)cc3Cl)C1=C[C@H](C(C)(C)C)O[C@@H]2C | . | 29.9* | . | . | . | 13.0
CCCS(=O)(=O)c1ccc(NCc2ccccc2OC)nn1 | . | . | -13.0 | . | . | .
CC(NC(=O)c1ccc(Cl)c(Cl)c1)c1ccc(-c2ccccc2)cc1 (stereo not given) | 11.8 | 2.1 | -9.8 | -1.9 | 6.9 | .
O=C(NCC#CCN1CCCCCC1)c1ccco1 | . | . | -8.0 | . | . | .
Cc1cc(C)c(S(=O)(=O)N=C2C=C(Sc3ncn[nH]3)C(=O)c3ccccc32)cc1C | 11.9 | . | 10.5 | . | . | .
COc1ccc(CC(=O)Nc2cnc(-n3ccnc3)nc2)cc1 | . | . | -4.0 | . | . | .
CCc1ccc([C@H]2C(C(=O)O)=C[C@@H](CC3CCCC3)N2S(=O)(=O)c2ccc(C)cc2)cc1 | -1.1 | 47.4* | -3.1 | . | . | 13.2
CCOC(=O)N(CC)c1ccc(C(O)(C(=O)OCC)C(F)(F)F)cc1 (stereo not given) | 4.4 | 30.6* | -3.2 | -1.0 | 15.4 | -11.6
O=C1c2ccccc2C(=O)N1CNc1ccc(Cl)c(Cl)c1 | . | . | 3.0 | . | . | .
CCOC(=O)c1cnn2ccc(NC(=O)c3cc(C4CC4)on3)cc12 | . | . | 3.0 | . | . | .
O=C(CCCn1nc(-c2ccccc2)ccc1=O)Nc1cccc(Cl)c1 | . | . | -15.0 | . | . | .
CCOC(=O)C1=C(C)OC2(O)c3ccccc3C(=O)C12O (stereo not given) | 8.3 | 102.8* | 6.2 | 0.9 | -3.2 | 19.5

Screening data (PubChem)
